This assay is described as follows: JC-1 mitochondrial potential readout, lung cancer cells – cell-based, A549, JC-1 fluorescence, basal, 24 h, 100 nL, profiling panel (AID 1138).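 Note: A549 lung adenocarcinoma cells under basal conditions with no added stimulus; test concentration not given here.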 The following applies: higher = more signal.
In turn, `C=CCC(OC(C)=O)[C@@H]1[C@@H](N(Cc2cccc3ccccc23)C(=O)c2cccc3ccccc23)c2cc(OCCCO)ccc2N1C(=O)c1ccc2ccccc2n1` (stereo not given in full) yielded a z-score of -0.449.
For `COc1ccc(C(O)C2C=CC3C(=O)NC(=O)C3N2Nc2ccccn2)cc1OCc1ccccc1` (stereo not given) the value was 1.73; for `CCCN1C(=O)[C@@]2(CCC(=O)OC(C)(C)C)N=C(c3ccc(OCCCO)cc3)O[C@H]2c2ccccc21`, 1.13.
With `COc1cccc(C(=O)O[C@H]2CC[C@]3(C)C4=C(CCC3C2(C)C)[C@]2(C)CC[C@H]([C@H](C)CCCC(C)C)[C@@]2(C)CC4)c1` (stereo not given in full) the figure was 0.434; with `COc1cc2c(cc1OC)CN(C(=O)[C@@H]1[C@H]3C(=O)O[C@H](c4ccccc4)[C@H](c4ccccc4)N3[C@H](c3ccccc3OCCO)[C@@]13C(=O)Nc1ccc(C#CCNC(N)=O)cc13)CC2`, -0.864.
With `CN(C)CCCCNC(=O)[C@H]1C[C@H]2C(=O)N[C@@H](Cc3ccccc3)C(=O)N2[C@H]1c1ccc(O)cc1` the figure was -0.884; with `COc1ccc(CCN2C(=O)[C@@]3(Cc4ccccc42)c2ccccc2C(=O)N(Cc2ccccc2Cl)[C@H]3c2ccc(CO)cc2)cc1`, -0.599.
Compound `CCCCCCCCCCC(O)C1C=CC2C(=O)N(Cc3ccccc3)C(=O)C2N1n1cnnc1` (stereo not given) yielded a z-score of -1.27.
With `COCCOC(=O)N1C(=O)[C@@]2(c3cc(C#CCC(C(=O)OC)C(=O)OC)ccc31)[C@H](C(=O)N1CCN(c3ncccn3)CC1)[C@H]1C(=O)O[C@H](c3ccccc3)[C@H](c3ccccc3)N1[C@@H]2c1ccc(OCCO)cc1` the figure was -1.31; with `C=C(COC)C(=O)CC[C@@H](OC(=O)c1cccnc1)c1ccc(CO)o1`, 0.217.

These data come from PubChem BioAssay.
